Where a name gives a salt, the structure may show the parent alone. ± gives the standard deviation.
tested on: Jurkat; experiment: cell count relative to DMSO control (fraction of control); higher = more cells (less growth inhibition); settings: 48 h

How did the cell count turn out when `COc1ccc(C[C@@H]2c3cc(OC)c(OC)cc3CC[N@+]2(C)CCC(=O)OCCCCCOC(=O)CC[N@@+]2(C)CCc3cc(OC)c(OC)cc3[C@H]2Cc2ccc(OC)c(OC)c2)cc1OC` [Cisatracurium Besylate] (concentration: 25 µM) was run?
Its cell count is 0.624 ± 0.064.

How did the cell count turn out when `NC(=O)c1cn(Cc2c(F)cccc2F)nn1` [Rufinamide] (concentration: 25 µM) was run?
Its cell count is 0.803 ± 0.055.

`O=c1n(CCCN2CCN(c3cccc(Cl)c3)CC2)nc2ccccn12` [Trazodone·HCl] (concentration: 25 µM) was tested. Which cell count did it give?
Its cell count is 0.878 ± 0.048.

With `CC[C@@H]1/C=C(\C)C[C@H](C)C[C@H](OC)[C@H]2O[C@@](O)(C(=O)C(=O)N3CCCC[C@H]3C(=O)O[C@H](/C(C)=C/[C@@H]3CC[C@H](Cl)[C@H](OC)C3)[C@H](C)[C@@H](O)CC1=O)[C@H](C)C[C@@H]2OC` [Pimecrolimus] (concentration: 25 µM) as the compound, how does the cell count read?
Its cell count is 0.692 ± 0.099.

With `CC(C)(C)NC(=O)[C@@H]1CN(Cc2cccnc2)CCN1C[C@@H](O)C[C@@H](Cc1ccccc1)C(=O)N[C@H]1c2ccccc2C[C@H]1O` [Indinavir] (concentration: 25 µM) as the compound, how does the cell count read?
The cell count was 0.539 ± 0.068.

Which cell count does the source give for `O=C(O)C1(C(=O)O)CCC1.[NH2-].[NH2-].[Pt+2]` [Carboplatin] (concentration: 25 µM) here?
The cell count was 0.51 ± 0.029.

`CCC(C)(C)C(=O)O[C@H]1C[C@@H](C)C=C2C=C[C@H](C)[C@H](CC[C@@H]3C[C@@H](O)CC(=O)O3)[C@H]21` [Simvastatin] (concentration: 25 µM) was tested. Which cell count did it give?
The cell count was 0.698 ± 0.029.

How did the cell count turn out when `C[C@@H](O[C@H]1OCCN(Cc2n[nH]c(=O)[nH]2)[C@H]1c1ccc(F)cc1)c1cc(C(F)(F)F)cc(C(F)(F)F)c1` [Aprepitant] (concentration: 2.5 µM) was run?
Its cell count is 0.651 ± 0.024.

With `CC(C)/N=c1\cc2n(-c3ccc(Cl)cc3)c3ccccc3nc-2cc1Nc1ccc(Cl)cc1` [Clofazimine] (concentration: 2.5 µM) as the compound, how does the cell count read?
Its cell count is 0.695 ± 0.066.

For `OC(CCN1CCCCC1)(c1ccccc1)C1CCCCC1` (configuration not stated) [Trihexyphenidyl·HCl] (concentration: 25 µM), which cell count is on record?
Its cell count is 1.05 ± 0.066.

Which cell count does the source give for `C[C@]12C=CC(=O)N[C@@H]1CC[C@@H]1[C@@H]2CC[C@]2(C)[C@@H](C(=O)Nc3cc(C(F)(F)F)ccc3C(F)(F)F)CC[C@@H]12` [Dutasteride] (concentration: 25 µM) here?
Its cell count is 0.636 ± 0.17.

`COC(=O)CCc1ccc(OCC(O)CNC(C)C)cc1` (configuration not stated) [Esmolol] (concentration: 25 µM) was tested. Which cell count did it give?
Its cell count is 1.08 ± 0.12.

`Nc1c(CC(=O)O)cccc1C(=O)c1ccc(Br)cc1` [Bromfenac] (concentration: 25 µM) was tested. Which cell count did it give?
The cell count was 1.05 ± 0.05.

`CCCNC(C)C(=O)Nc1ccccc1C` (configuration not stated) [Prilocaine·HCl] (concentration: 25 µM) was tested. Which cell count did it give?
Its cell count is 0.693 ± 0.13.

How did the cell count turn out when `C[C@H](N)[C@H](O)c1cccc(O)c1` [Metaraminol Bitartrate] (concentration: 25 µM) was run?
Its cell count is 0.774 ± 0.12.

With `Oc1ccc(C2CNCCc3c2cc(O)c(O)c3Cl)cc1` (configuration not stated) [Fenoldopam Mesylate] (concentration: 25 µM) as the compound, how does the cell count read?
The cell count was 0.272 ± 0.13.

For `O=C1CC2(CCCC2)CC(=O)N1CCCCN1CCN(c2ncccn2)CC1` [Buspirone·HCl] (concentration: 25 µM), which cell count is on record?
Its cell count is 0.96 ± 0.097.

From the supplement of paper PMC4709259
